Reference: paper PMC5540273 (PLoS ONE, 2017)

Assays:
Settings in all cases: concentration: 1 μM, replicates: in singlicate; n = 1
TRPM6 = tested on: TRPM6
TSSK1B = tested on: TSSK1B
TSSK3 = tested on: TSSK3
TTK = tested on: TTK
TXK = tested on: TXK
[1] = tested on: TYK2(JH1domain-catalytic)
[2] = tested on: TYK2(JH2domain-pseudokinase)
TYRO3 = tested on: TYRO3
ULK1 = tested on: ULK1
ULK2 = tested on: ULK2
ULK3 = tested on: ULK3
VEGFR2 = tested on: T1, VEGFR2
T1 construct: gene KDR

VPS34 = tested on: T2, VPS34
T2 construct: gene PIK3C3

VRK2 = tested on: VRK2
WEE1 = tested on: WEE1
WEE2 = tested on: WEE2
WNK1 = tested on: WNK1
WNK2 = tested on: WNK2
WNK3 = tested on: WNK3
WNK4 = tested on: WNK4
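Further: KINOMEscan kinase panel screen.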

Compound | %Inh (TRPM6) [%] | %Inh (TSSK1B) [%] | %Inh (TSSK3) [%] | %Inh (TTK) [%] | %Inh (TXK) [%] | %Inh [1] [%] | %Inh [2] [%] | %Inh (TYRO3) [%] | %Inh (ULK1) [%] | %Inh (ULK2) [%] | %Inh (ULK3) [%] | %Inh (VEGFR2) [%] | %Inh (VPS34) [%] | %Inh (VRK2) [%] | %Inh (WEE1) [%] | %Inh (WEE2) [%] | %Inh (WNK1) [%] | %Inh (WNK2) [%] | %Inh (WNK3) [%] | %Inh (WNK4) [%]
O=C(Nc1n[nH]c2cc(-c3ccccc3F)ccc12)C1CC1 [SB-733371] | 0 | 0 | 0 | 0 | 12 | 0 | 0 | 0 | 2 | 8 | 33 | 4 | 0 | 0 | 5 | 0 | 0 | 0 | 0 | 6
COC(=O)c1c(-c2ccccc2)c2cc(Br)ccc2c(=O)n1Cc1ccc(NC(=O)CCC(=O)O)cc1 | 0 | 0 | 0 | 9 | 39 | 4 | 0 | 0 | 8 | 11 | 16 | 0 | 0 | 0 | 0 | 21 | 0 | 26 | 0 | 0
COc1ccc(-c2cc3c(C)nc(N)nc3n([C@H]3CC[C@H](O)CC3)c2=O)cn1 | 0 | 0 | 0 | 0 | 0 | 0 | 0 | 0 | 0 | 0 | 0 | 0 | 0 | 0 | 0 | 0 | 0 | 0 | 0 | 18
O=C(Nc1n[nH]c2nc(-c3ccccc3)c(Cl)cc12)C1CC1 [SB-734909] | 29 | 0 | 0 | 0 | 4 | 25 | 16 | 0 | 22 | 20 | 0 | 15 | 0 | 0 | 0 | 0 | 1 | 0 | 7 | 0
CCCNC(=O)Nc1ccc(Oc2ncnc3ccn(C)c23)cc1 | 0 | 0 | 0 | 0 | 0 | 13 | 22 | 0 | 14 | 10 | 30 | 13 | 34 | 0 | 0 | 13 | 0 | 3 | 0 | 0
Nc1nccc2scc(-c3ccc4c(c3)CCN4C(=O)Cc3ccccc3)c12 [GSK2576924] | 13 | 0 | 14 | 0 | 4 | 14 | 0 | 0 | 2 | 0 | 12 | 5 | 0 | 0 | 14 | 0 | 17 | 26 | 27 | 0
COC(=O)c1c(-c2ccccc2)c2cc(Br)ccc2c(=O)n1Cc1ccc(S(C)(=O)=O)cc1 | 2 | 0 | 0 | 31 | 12 | 7 | 15 | 1 | 0 | 13 | 13 | 0 | 0 | 0 | 0 | 16 | 0 | 13 | 0 | 0
FC(F)(F)c1ccc(-c2ncn(CCCN3CCOCC3)c2-c2ccncc2)cc1 [SB-217780] | 4 | 0 | 0 | 0 | 10 | 32 | 24 | 0 | 1 | 46 | 4 | 14 | 13 | 42 | 48 | 34 | 20 | 0 | 15 | 0
Cc1ccc(Oc2ccc(Nc3ncnc4cc[nH]c34)cc2C)cn1 | 0 | 5 | 0 | 31 | 6 | 22 | 15 | 3 | 11 | 0 | 22 | 15 | 20 | 0 | 0 | 0 | 0 | 0 | 10 | 0
Cc1nnc(-c2ccc(C)c(-c3ccc(C(=O)O)cc3)c2)o1 [GW608005] | 1 | 10 | 0 | 12 | 0 | 15 | 8 | 0 | 8 | 0 | 0 | 3 | 0 | 0 | 0 | 0 | 30 | 0 | 15 | 0
Fc1cccc(CSc2nnc(-c3ccc4c(c3)CCO4)o2)c1 | 0 | 0 | 2 | 2 | 0 | 4 | 12 | 0 | 0 | 9 | 11 | 0 | 13 | 5 | 0 | 16 | 0 | 14 | 0 | 0
CCCC(=O)Nc1n[nH]c2ncc(-c3cccc4ccccc34)cc12 [SB-642057] | 48 | 36 | 0 | 0 | 52 | 0 | 38 | 0 | 18 | 1 | 26 | 11 | 0 | 0 | 6 | 0 | 12 | 6 | 0 | 0
CCS(=O)(=O)c1ccc(OC)c(Nc2ncc(-c3ccc(F)cc3)o2)c1.Cl [GW591947] | 4 | 10 | 13 | 0 | 0 | 1 | 0 | 4 | 0 | 0 | 0 | 0 | 21 | 0 | 12 | 0 | 2 | 4 | 21 | 0
COc1cc2nccc(Nc3ccc(OCc4ccc(NC(C)=O)cc4)cc3)c2cc1OC.Cl [GW440135] | 3 | 0 | 26 | 0 | 6 | 9 | 5 | 0 | 0 | 0 | 13 | 96.2 | 0 | 35 | 29 | 12 | 2 | 16 | 39 | 0
Cc1nnc(-c2ccc3ncn(-c4ccc(S(C)=O)cc4)c3c2)o1 (centres unmarked) | 0 | 0 | 6 | 0 | 5 | 0 | 2 | 12 | 0 | 0 | 0 | 3 | 15 | 0 | 0 | 21 | 0 | 0 | 0 | 0
COc1cc(Nc2nccc(N3CCC(NC(=O)C4COc5ccccc5O4)C3)n2)cc(OC)c1OC (centres unmarked) [GSK1379761] | 0 | 0 | 9 | 13 | 10 | 81 | 29 | 0 | 8 | 0 | 69 | 0 | 16 | 41 | 10 | 0 | 1 | 19 | 46 | 50
